# This is one part of a sample in which hits are shown more often than they occur.
# CRE-bla Fsk: modulators of forskolin-stimulated CRE signaling in CHO cells | CHO CRE-bla reporter (cAMP response element driving beta-lactamase), forskolin EC10, beta-lactamase ratio | Potency, µM (titrated, usually from 38.2 µM), for inactives: at the highest dose activity change, negative = inhibition, usual class: activators | 2.5% of 71,000 active; active = well fitted activation curve with a large enough effect in the signal ratio, with a control signal flat, not every such curve was filed as active; inconclusive = small, poorly fitted or top-dose-only effect, or effect the other way, or a change in a side signal; the % refers to the signal ratio; note: % of control where 0% means no effect
#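 qHTS titration format; CRE-bla CHO reporter; stimulus EC10 NKH 477, a water-soluble forskolin. Read: CCF4 460/530 nm ratio. Potency expressed as AC50 for activators or inhibitors.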
# ERK AVP inh: inhibitors of vasopressin-stimulated ERK signaling pathway; HEK293-V1b, vasopressin-stimulated pERK AlphaScreen; Potency, µM (highest dose often 57.5 µM), for the others: at the top dose activity, negative = inhibition, actives largely listed as inhibitors; 0.99% of 72,000 active; note: % is set by controls: 0 for no effect and ±100 for the full control effect; nearly all actives have a fitted effect of over 55% in size
#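 V1b-HEK293 cells; cpd 30 min 37C; 25 nM vasopressin 5 min; lyse 10 min; AlphaScreen beads 5 hr RT. Normalized to DMSO basal and 25 nM vasopressin; AC50 by Hill fit.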
# IkB sig inh: inhibitors of IkB signaling in ABC-DLBCL cells. 0.04% of 110,000 active. ABC-DLBCL IkBa-CBG/CBR dual luciferase ratio, 4 h; response scale: scaled: untreated 0%, proteasome inhibitor 100%. AID 445. Potency, µM (series often up to 57.1 µM), without a hit: at the top dose IkBa stabilization activation; active = well fitted curve in the direction sought with a large enough effect in the signal ratio, not every such curve was filed as active; inconclusive = small, poorly fitted or top-dose-only effect, or a change in a side signal; the % refers to the signal ratio;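 note: the direction sought is a rising ratio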
#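 Luminescence ratio of IκBα-fused green versus native red beetle luciferase in OCI-Ly3 cells, 4 h post-doxycycline with compound; red signal alone, scaled from basal (0%) to zero light (-100%), flagged nonspecific or cytotoxic effects.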
# Peg3 imprint: inducers of genomic imprint erasure in mouse ES cells; mouse ES Peg3-LacZ reporter, beta-gal luminescence, 40 h; Potency, µM (doses to about 60.7 µM), without a hit: at the highest dose activity change, positive = activation, actives largely listed as activators; 0.02% of 110,000 active; AID 1948
#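 Gelatin-coated wells received 300 freshly trypsinized female ES cells with a Peg3LacZ-Neo reporter on the maternal allele, then incubated 40 hours at 37C. BetaGlo was added for 5 minutes at room temperature before a single luminescence read.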
# Starred values were filed as active, the others as inactive; ? = inconclusive; . = not tested or not shown; ! = not confirmed by another sample; [ ] = remark or other dose. Unless noted, calls come from the whole dose curve; as a rule, active = well fitted curve in the direction sought with a large enough effect; inconclusive = small, poorly fitted or top-dose-only effect, or another doubt; inactive = no such curve, though single readings can be large; an effect the other way counts as inactive or inconclusive. Potency is the fitted concentration of half-maximal effect.
SMILES,CRE-bla Fsk,ERK AVP inh,IkB sig inh,Peg3 imprint
O=C1c2ccccc2C(=O)c2c1ccc(N1C(=O)c3ccccc3C1=O)c2-c1c(N2C(=O)c3ccccc3C2=O)ccc2c1C(=O)c1ccccc1C2=O,2%[7.6 µM],.,0%[11.4 µM],.
COc1ccc2[nH]cc(CCNc3ncncc3-c3ccccc3C)c2c1,?,?,12%[11.4 µM],-19%
Ic1ccc2c(c1)N(c1ccccc1)c1cc(Nc3ccc4nc5ccc(I)cc5[n+](-c5ccccc5)c4c3)ccc1N2,-11%[7.6 µM],8%[11.5 µM],2%[11.4 µM],-6%[10.9 µM]
O=C(NCc1ccco1)c1cccn2c(=O)c3sccc3nc12,13µM*,6%,?,-17%
O=c1n(Cc2cc3c(cc2Cl)OCO3)c(=O)n2n1CC[C@H]1/C(=N\OCc3ccccc3)[C@H]3O[C@@H]3[C@@H](O)[C@@H]12,.,8%[11.5 µM],.,.
O=C(Nc1ccc2c(c1)OCCO2)c1ccc(Br)c(S(=O)(=O)N2CCOCC2)c1,?,7.9µM*,?,-20%
CCNc1ncc2nc(CCc3ccccc3)c(=O)n(Cc3ccc(F)cc3)c2n1,?,-8%,0%[11.4 µM],2%
COC(=O)C1C(=O)c2c([nH]c(C(=O)OC3CCCC3C)c2C)CC1C (stereo not drawn),?,32µM*,10%,-26%
CN1Cc2cc(C(=O)c3cc(Cl)cc(CSc4ncccn4)c3O)cnc2NC1=O,4µM*,-29%,?,-19%
O=C1O/C(=C\Br)CC[C@@H]1c1cccc2ccccc12,1%,?,5%,.
O=c1[nH]c(=O)n(Cc2ccccc2)c2nc(-c3ccco3)cc(C(F)(F)F)c12,2.5µM*,1%,1%,-7%
COc1ccc(-n2c(C)c(C(C)=O)c(C(C)=O)c2C)cc1OC,?,32µM*,2%,-3%
CCCSc1nnc(Cc2cc(=O)[nH]c(=O)[nH]2)n1-c1cc(C)ccc1C,?,-15%,0%,10µM*
CC(C)Cc1nc2oc3c(N4CCN(CCO)CC4)ncnc3c2c2c1CCCC2,2µM*,7%,3%,-15%
O=C1c2ccccc2C(=O)N1c1ccc(-c2nc3ccccc3o2)cc1,0%,-24%,1%,24%
COCCn1c(=O)c(CCc2ccccc2)nc2cnc(N(C)C)nc21,6.3µM*,5%,-4%[11.4 µM],-7%
COCCCNC(=O)c1c(N)n(-c2ccc3c(c2)OCO3)c2nc3ccccc3nc12,10µM*,-13%,-6%,-15%
COc1ccc(-c2nc3cnc(N4CCN(C)CC4)nc3n(Cc3cccs3)c2=O)cc1,?,46%,-2%[11.4 µM],6%
CN1CCN(c2ncc3nc(-c4cc(F)cc(F)c4)c(=O)n(C)c3n2)CC1,?,9%,-2%[11.4 µM],-7%
Cc1cc(SCC#N)n2nc(C)c(-c3ccccc3)c2n1,2.5µM*,?,5%,-9%
CCc1nc(NC(C)C)c2oc3ccccc3c2n1,1.6µM*,-16%,11%,-23%
COc1ccc2[nH]cc(CCNc3ccnc(-c4cccc(NS(C)(=O)=O)c4)n3)c2c1,0%,13µM*,0%[11.4 µM],-9%
CCCCN(CC)CCNS(=O)(=O)c1cccc2cccnc12,-10%,.,3%,-16%
CNc1ncnc2c1ncn2[C@H]1C[C@@H](OP(=O)(O)O)[C@H](COP(=O)(O)O)O1,-3%,3%,-3%,.
COc1ccc(OC)c(C2OCCC=CC2C)c1 (stereo not drawn),.,8%[11.5 µM],.,.
SMILES,CRE-bla Fsk,ERK AVP inh,IkB sig inh,Peg3 imprint
CN(C)Cc1ccccc1-c1nc(N(C)C)c2ccccc2n1,4µM*,-1%,-6%[11.4 µM],-20%
CCc1nc(SCC(N)=O)c2c(=O)n(C)c(=O)n(C)c2n1,-4%,.,-1%,-7%
CCn1nc(NC(=O)c2ccncc2)c2cc3cc(C)ccc3nc21,2µM*,-23%,2%,2%
CCCCCCC#CC1C=CC(Oc2ccc(C=O)cc2)C(CO)O1 (stereo not drawn),.,12%[11.5 µM],.,.
O=C(CS(=O)(=O)Cc1ccccc1)Nc1nc2ccccc2s1,-13%,25µM*,3%,-5%
CC(=O)n1c(COS(C)(=O)=O)nc2ccccc21,-2%[7.6 µM],-3%[11.5 µM],-1%[11.4 µM],-7%[10.9 µM]
Clc1ccc2[nH]c3c(NCC4CCCO4)ncnc3c2c1 (stereo not drawn),?,25µM*,?,-10%
CC(=O)Oc1cc(OC(C)=O)c2c(=O)cc(-c3ccc(OC(C)=O)c(OC(C)=O)c3)oc2c1,?,?,-3%[11.4 µM],-41%
COc1cc2c(cc1OC)-c1cc(N3CCCc4ccccc43)nc(=O)n1CC2,0.25µM*,20µM*,-6%,-14%
Cc1cc(C)n2nc(SCc3cc(=O)n4c(C)cccc4n3)nc2n1,0.63µM*,-16%,-3%,-6%
N=C1N=C(N)c2cc3ccccc3cc21,24%,5%,?,-15%
CCC(=O)c1ccc(N2CCN(C(=O)COc3ccc(F)cc3)CC2)c(F)c1,0%[7.6 µM],3.2µM*,3%,-19%
c1ccc(Cn2nnc3c(N4CCCCCC4)ncnc32)cc1,3.2µM*,-15%,7%,-21%
CC1CCc2c(nc3ncnn3c2N2CCN(c3ccccc3)CC2)C1 (stereo not drawn),5%,-6%,-1%,-3%
Cc1ccc(C(=O)C2CCN(CC(=O)Nc3ccc(N(C)C)cc3)CC2)cc1,-6%,16µM*,4%,-6%
O=c1[nH][nH]c(=S)c(=O)[nH]1,9%[7.6 µM],8%[11.5 µM],1%[11.4 µM],-8%[10.9 µM]
CCn1nc(NC(=O)c2ccncc2)c2cc3ccc(C)cc3nc21,13µM*,-7%,-2%,-9%
CCN1C(=O)/C(=C2/Sc3ccc(OC)cc3N2C)SC1=Nc1cccc(O)c1,2.5µM*,-23%,?,-16%
CCC(=O)Nc1nc2ccc(NC(C)=O)cc2s1,1%,-5%,1%,-19%
CC(C)c1nc(SCC(=O)Nc2ccc3c(c2)OCCO3)c2c(=O)n(C)c(=O)n(C)c2n1,?,.,1%,16%
Cc1csc(NC(=O)CSc2nc(C)nc3c2c(=O)n(C)c(=O)n3C)n1,1.6µM*,.,-1%,-13%
Cc1ccc(Cn2c(Sc3ncccn3)nc3c2c(=O)[nH]c(=O)n3C)cc1,0%,-18%,-2%,-11%
Cc1ccc(C(=O)O[C@@H](C(=O)O)[C@@H](OC(=O)c2ccc(C)cc2)C(=O)O)cc1 (tested in a mixture with another compound),-5%,15%,-1%,.
CO[C@H]1COC(=O)C/C=C\[C@H](C)COC(=O)[C@@H](C)NC(=O)C/C=C\[C@@H]1C,.,-1%[11.5 µM],.,.
CCOc1ccccc1C1CC(=O)NC2=C1C(=O)CCC2 (stereo not drawn),10%,15%,0%,-16%
Cc1nc2cnc(N3CCNCC3)nc2n(C2CC2)c1=O,13µM*,11%,1%[11.4 µM],.
c1cncc(CNc2nc(-c3cccnc3)nc3ccccc23)c1,6.3µM*,?,-1%[11.4 µM],-4%
O=C(O)c1cc2c(cc1S(=O)(=O)O)[C@H]1[C@@H](C3[C@H]2[C@@]2(Cl)C(Cl)=C(Cl)C3(Cl)C2(Cl)Cl)[C@]2(Cl)C(Cl)=C(Cl)C1(Cl)C2(Cl)Cl (stereo partly drawn),.,.,.,3%[10.9 µM]
CC12C=C(/C=C/CCc3ccco3)C(C)(C1)C(CCc1ccco1)CC2=O (stereo not drawn),.,24%[11.5 µM],.,.
CN(C)c1ncc2nc(-c3ccc(F)cc3)c(=O)n(C)c2n1,2.5µM*,15%,-1%[11.4 µM],2%

# Source: PubChem BioAssay
